Rows were chosen to be rich in hits. Some 18% of all compounds tested hit in one or more screens of this group.
HepG2 viability – counter-screen for TGF-b inhibitors: cytotoxicity in HepG2 cells. HepG2 CAGA-GFP viability, ATP luminescence, 18 h. 410,000 compounds, 0.76% hits. Potency, µM (top dose mostly 46.1 µM), usual class: cytotoxic
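CellTiter-Glo luminescence gave cytotoxicity after 18 hours at 37 degrees C. The cells were HepG2 CAGA-GFP in 1% FBS DMEM, stimulated with 500 pg/mL TGF-beta after compound addition. %Activity was normalised to no-cell wells (complete cell-killing) and DMSO (no toxicity), and curves were fitted and classified.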
TDP1 cell CPT – DT40-hTDP1 cell growth loss with CPT; chicken DT40 Tdp1-/-;hTDP1 cells + 20 nM CPT, ATP luminescence, 48 h; Potency, µM (top dose mostly 46.2 µM), usual class: inhibitors; 420,000 compounds, 12% hits; further: nearly all actives have a fitted effect of over 55% in size
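Chicken DT40 Tdp1-/- cells complemented with human TDP1, 400 cells/well, exposed to compounds plus 20 nM camptothecin for at least 48 h at 37 C; viability read as ATP content by CellTiter-Glo luminescence.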
IL1B secr inh – blocks inflammasome-driven IL-1 beta release; activity change, % at 57.5 µM; AID 743279; THP-1 LPS/ATP IL-1B secretion, AlphaLISA, 16 h; stronger effect = lower value; 360,000 compounds, 4.7% hits; in the data active means activity change below about -50%; inconclusive means mostly about -30% to -49%
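Secreted IL-1B measured by AlphaLISA bead assay after 16 h compound exposure of THP-1 cells; compounds (final up to 57.5 uM) added 1 h before LPS (250 ng/mL) and ATP (1.25 mM) stimulation; lower signal means less secretion.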
TDP1 cell noCPT – qHTS for Inhibitors of human tyrosyl-DNA phosphodiesterase 1 (TDP1): qHTS in cells in absence of CPT | AID 686978, 2013 | DT40 Tdp1-/- hTDP1 cells, no CPT, ATP luminescence, 48 h | Potency, µM (titrated, usually from 46.2 µM), usual class: inhibitors | 420,000 compounds, 15% hits; further: nearly all actives have a fitted effect of over 55% in size
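Chicken DT40 Tdp1-/- cells complemented with human TDP1, screened without camptothecin (DMSO vehicle only), 400 cells/well. Compounds pin-transferred, cells incubated at 37 °C for at least 48 hr. Growth read as ATP-dependent luminescence (CellTiter-Glo, 30 min at RT).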
TDP1 block – TDP1 (human) enzyme inhibition. Q9NUW8. recombinant TDP1, AlphaScreen DNA substrate cleavage. Potency, µM (titrated, usually from 130 µM), actives largely listed as inhibitors. 350,000 compounds, 0.28% hits. AID 485290; further: nearly all actives have a fitted effect of over 40% in size
Target sequence (Q9NUW8 whole entry, looked up): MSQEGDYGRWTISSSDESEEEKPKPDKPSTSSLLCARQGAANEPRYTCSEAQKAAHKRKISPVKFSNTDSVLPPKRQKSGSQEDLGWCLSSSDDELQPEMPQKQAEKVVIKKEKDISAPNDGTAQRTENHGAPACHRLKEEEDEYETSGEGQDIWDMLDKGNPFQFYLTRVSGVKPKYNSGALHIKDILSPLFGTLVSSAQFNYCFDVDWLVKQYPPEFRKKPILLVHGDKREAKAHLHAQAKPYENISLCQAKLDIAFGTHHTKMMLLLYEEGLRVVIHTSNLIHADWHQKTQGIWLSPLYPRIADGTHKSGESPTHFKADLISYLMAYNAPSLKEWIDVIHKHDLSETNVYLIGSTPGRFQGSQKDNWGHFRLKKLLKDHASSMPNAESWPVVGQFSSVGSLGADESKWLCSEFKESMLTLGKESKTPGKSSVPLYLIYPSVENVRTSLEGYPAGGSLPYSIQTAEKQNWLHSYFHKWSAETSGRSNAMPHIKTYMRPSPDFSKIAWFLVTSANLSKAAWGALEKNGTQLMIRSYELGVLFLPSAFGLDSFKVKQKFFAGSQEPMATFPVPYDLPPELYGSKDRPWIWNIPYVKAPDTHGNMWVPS
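Here, a 5' biotin and 3' phosphotyrosine-FITC DNA oligonucleotide reports Tdp1 activity: intact substrate bridges AlphaScreen beads, while cleavage leaves a 3' phosphate and drops signal. All incubations at room temperature.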
TGFb SMAD3 inh – blocks TGF-b signaling; 410,000 compounds, 1.2% hits; HepG2 CAGA-GFP TGF-b/SMAD3 reporter, GFP fluorescence, 18 h; TGF-beta stimulated, 500 pg/mL final; Potency, µM (doses to about 46.1 µM), usual class: inhibitors; further: nearly all actives have a fitted effect of over 65% in size
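Using HEPG2 CAGA-GFP reporter cells at 1000 cells/well, we pinned test compounds, stimulated with recombinant TGF-beta (500 pg/mL final) and measured total well GFP after 18 h.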
Hits are given with their value; – = inactive; ? = inconclusive; · = no result shown; [ ] = remark or other dose. Unless noted, the call rests on the fitted dose curve; in most records, active means well fitted curve in the direction sought with a large enough effect; inconclusive means small, poorly fitted or top-dose-only effect, or another doubt; inactive means no such curve, though single readings can be large; an effect the other way counts as inactive or inconclusive.

SMILES	HepG2 viability	TDP1 cell CPT	IL1B secr inh	TDP1 cell noCPT	TDP1 block	TGFb SMAD3 inh
O=C(COC(=O)c1ccc(O)cc1)Nc1ccc(Cl)cc1	–	?	–	?	–	–
CCS(=O)(=O)c1nc(S(=O)(=O)c2ccc(C)cc2)c(N2CC(C)CC(C)C2)s1 (stereo unspecified)	–	?	–	?	–	–
COc1ccc(-c2ccc(C(=O)NC3CCCCC3)c3occc23)c(C)c1	–	20.6µM	–	18.4µM	·	–
Cc1ccc(NC(=O)CN2C(=O)CCn3nc(-c4cccn4C)cc32)cc1	–	–	·	–	–	–
CN1C2C=C3C(C#N)=C(N)C(C#N)(C#N)[C@@H](c4ccc(Cl)cc4)[C@@H]3C1CC2 (stereo partly specified)	–	?	–	?	–	–
CCCCCCCCO	–	–	–	–	–	–
CO[C@H]1CN(C)C(=O)c2ccc(NC(=O)C3CCC3)cc2OC[C@H](C)N(Cc2ccccn2)C[C@@H]1C	·	–	–	–	·	·
CN(C)C1CCc2[nH]c3ccc(NC(=O)c4ccc(F)cc4)cc3c2C1 (stereo unspecified)	·	·	·	·	–	·
O=C1OCC2OC(O)C(O)C(O)C2OC(=O)c2cc(O)c(O)c(O)c2-c2c(O)c(O)c3oc(=O)c4c(c(O)c(O)c5oc(=O)c2c3c54)-c2c1cc(O)c(O)c2O (stereo unspecified)	·	·	·	·	0.14µM	·
Cn1cc(Br)c(C(=O)Nc2sc3c(c2C(N)=O)CCCC3)n1	–	?	-82	16µM	·	–
Cc1oc2cc3oc(=O)c(CCC(=O)NCCCN4CCOCC4)c(C)c3cc2c1C	–	23µM	?	?	·	–
N#Cc1cc2c(nc1SCC(=O)Nc1sc3c(c1C#N)CCC3)CCC2	–	–	–	–	–	–
CNC(=O)C[C@H]1C(=O)N(CCc2ccccc2)C[C@@H]1CSC	–	–	–	–	·	–
Cc1c(NC(=O)COC(=O)c2cc3c4ccccc4n(C)c3s2)c(=O)n(-c2ccccc2)n1C	–	–	-55.0	–	–	–
CC1=C(C(=O)Nc2ccc(C)cc2C)C(c2ccccc2)n2ncc(C(=O)Nc3ccccc3)c2N1 (stereo unspecified)	–	?	·	?	–	–
CC(OC(=O)c1ccccc1O)C(=O)Nc1cccc(Cl)c1 (stereo unspecified)	–	–	–	13µM	–	–
N#Cc1ccc(-c2csc(NC(=O)/C=C/c3cccs3)n2)cc1	–	13µM	–	10µM	–	–
CC(C)c1cc(C(C)C)c(S(=O)(=O)Nc2cccc3cccnc23)c(C(C)C)c1	·	·	·	·	–	·
COc1ccccc1NS(=O)(=O)c1cc(NC(=O)c2cnccn2)ccc1N1CCOCC1	–	–	–	–	–	–
O=C(/C=C/c1cn(-c2ccccc2)nc1-c1cccnc1)c1ccco1	–	15µM	-96	10µM	–	?
CCc1ccc(C2=CC(c3c(F)cccc3Cl)n3c(nc4ccccc43)N2)cc1 (stereo unspecified)	–	18µM	·	7.3µM	–	–
Cc1nn(S(=O)(=O)c2ccc(Br)cc2)c(C)c1S(=O)(=O)N1CCOCC1	–	–	–	–	–	–
CC(C)(C)n1nc2c(c1NC(=O)c1cc(Cl)ccc1[N+](=O)[O-])CS(=O)(=O)C2	–	–	–	–	–	–
COC(=O)/C=C1\OCc2ccc(C)cc21	·	–	–	–	·	·
COc1ccc(C2=Nc3ccc(F)cc3NC(c3cccc(C(F)(F)F)c3)=N2)cc1	–	23µM	·	?	–	–
SMILES	HepG2 viability	TDP1 cell CPT	IL1B secr inh	TDP1 cell noCPT	TDP1 block	TGFb SMAD3 inh
O=C(Nc1cccc(C(=O)N2CCCCC2)c1)c1ccccc1	–	–	–	–	·	–
CN(C(=O)CSc1nnc(-c2ccccc2F)n1N)C1CCCCC1	–	–	–	–	–	–
COc1ccc(-c2csc(=NCCO)n2-c2ccccc2)cc1	–	?	-74	18µM	·	–
CCOc1ccccc1CNC(=O)c1cnc2sc(N3CCCC3)nn2c1=O	–	15µM	·	16µM	–	–
Cc1cc(=O)n(Cc2c(F)cccc2Cl)c2c1c(C)nn2C	–	?	·	–	–	–
O=C1Nc2cccc3c2N(CCC3)C2=C1CCC2	–	?	–	?	·	?
O=C(O)c1ccc(C(=O)O)c(C(=O)c2ccc(NC(=O)c3ccccc3)cc2)c1	–	–	–	–	·	–
O=C(NCCc1c[nH]c2ccccc12)C(=O)NCC1OCCN1S(=O)(=O)c1ccc(F)cc1 (stereo unspecified)	–	?	–	?	–	–
Cc1nc(NC(=O)C2CC3CCCC(C2)C3=O)sc1C (stereo unspecified)	–	–	–	–	–	–
FC(F)(F)c1cccc(CNC(=S)Nc2ccccc2)c1	–	?	-79	16µM	–	?
CCOC(=O)c1c(C)sc2c1N(C(C)=O)c1cc(Cl)ccc1S2	–	?	–	16.4µM	–	–
Oc1c(/C=C/C=C/C=Nc2ccccc2)sc(=S)n1Cc1ccccc1	–	?	–	21µM	·	?
Cc1ccc(Cl)cc1N1CCN(C(=O)Cn2cnc3nc4c(cc3c2=O)CCCC4)CC1	–	?	·	?	–	–
CCCCNC1=CC(=O)C(=O)c2ccccc21	7.08µM	8.2µM	–	20.6µM	–	3.55µM
CN(CC(=O)Nc1cccc(F)c1)C(=O)c1sccc1-c1ccccc1	–	–	–	–	–	–
COc1ccc(/C=C2\CCc3ccccc3C2=O)cc1O	–	0.52µM	–	0.82µM	–	?
COc1ccc(N2CCN(C(=O)C(CC(C)C)NS(=O)(=O)c3ccc4nc(C)sc4c3)CC2)cc1 (stereo unspecified)	–	12µM	·	–	–	–
CCCC[C@@H]1CN=C(N)N1CC(C)(C)C	–	?	–	23µM	·	–
CC(=O)Nc1c(O)c2ccccc2[nH]c1=O	–	–	–	–	–	–
CC1CCN(C(=O)c2ccc(S(=O)(=O)NCc3ccco3)cc2)CC1	–	–	–	–	89µM	–
COc1cccc(NC(=O)CN(C)C(=O)c2ccc3[nH]c4c(c3c2)CC(C)CC4)c1 (stereo unspecified)	–	?	?	?	–	–

Screening results: PubChem BioAssay, National Center for Advancing Translational Sciences (NCATS)
